“And” between values parts separate entries of the source, which are not always exact repeats. Equal values may be shown once. This is part of a sample that, as a whole, favours compounds with a hit. Of some 79,000 tested, about 15% had one in any assay. Some compounds were tested as several samples or in several runs, with calls that do not always agree. The source made the active and inactive calls. Cut-off read from the data, not from the text of the source: active = growth inhibition above about 70%; inactive = the rest.
Key:
[1] = NCI Yeast Anticancer Drug Screen. Data for the rad50 strain (AID 155);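 note: 0% = growth of vehicle-only cultures of the same strain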; conditions: S. cerevisiae rad50 strain growth inhibition, stronger effect = higher value
How it was run: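 Inhibition values express reduced yeast growth in compound-treated cultures relative to vehicle-treated controls.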

[2] = NCI Yeast Anticancer Drug Screen. Data for the mec2-1 strain (AID 157); conditions: S. cerevisiae mec2-1 strain, stronger effect = higher value
How it was run: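 Test agents were screened against the mec2-1 yeast strain, with defined DNA repair or cell cycle alteration. Growth was scored as inhibition against vehicle-only controls.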

[3] = NCI Yeast Anticancer Drug Screen. Data for the sgs1 mgt1 strain (AID 161);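 note: 0% = growth of cultures given vehicle only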; conditions: S. cerevisiae sgs1 mgt1 strain, stronger effect = higher value
How it was run: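 Genetically altered yeast, compound exposure, growth inhibition relative to vehicle.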

[4] = NCI Yeast Anticancer Drug Screen. Data for the cln2 rad14 strain (AID 165);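 note: 0% = growth equal to vehicle treated cultures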; conditions: S. cerevisiae cln2 rad14 strain, stronger effect = higher value
How it was run: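 Growth of compound-exposed yeast (cln2 rad14 genotype) measured and expressed as inhibition relative to vehicle.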

[5] = NCI Yeast Anticancer Drug Screen. Data for the bub3 strain (AID 167); conditions: S. cerevisiae bub3 mutant strain, stronger effect = higher value
How it was run: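 Steps: expose the mutant yeast strain to compound; grow alongside vehicle-treated cultures; measure growth; express inhibition against the vehicle cultures.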

[6] = NCI Yeast Anticancer Drug Screen. Data for the mlh1 rad18 strain (AID 175); conditions: S. cerevisiae mlh1 rad18 strain growth inhibition, stronger effect = higher value
How it was run: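 In this whole-cell yeast screen, a strain with altered DNA damage repair is challenged with compound, and its growth is measured against matched vehicle-treated controls.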

[7] = at 5.0 µM (retest, dose inferred, filed as 0.5)
[8] = at 50.0 µM (retest, dose inferred, filed as 5.0)

Measured: growth inhibition

O=C1C=CC(=O)N1c1ccc(N=Nc2ccccc2)cc1
89.7% (active) and 21.8% (inactive): [3]; at 50.0 µM
86.2% (active) and 7.45% (inactive): [1]; at 50.0 µM
86.2% (active) and -13.1% (inactive): [2]; at 50.0 µM
active: [1]; [7] 97% | [1]; [8] 99% | [2]; [7] 99% | [2]; [8] 99% | [3]; [7] 99% | [3]; [8] 91% | [4]; [7] 98% | [4]; [8] 92% | [5]; [7] 99% | [5]; [8] 91% | [6]; [7] 98% | [6]; [8] 99%
87.2% (active) and 20.6% (inactive): [4]; at 50.0 µM
87% (active) and 5.75% (inactive): [5]; at 50.0 µM
85.5% (active) and 5.9% (inactive): [6]; at 50.0 µM

CC1(c2ccccc2)c2ccccc2N(c2ccccc2)C(=O)C1O (stereo not given)
-2.35% (inactive) and 99.5% (active): [1]; at 50.0 µM
active: [1]; [7] 98% | [1]; [8] 100% | [2]; [7] 98% | [2]; [8] 100% | [3]; [7] 97% | [3]; [8] 99% | [4]; [7] 96% | [4]; [8] 99% | [6]; [7] 98% | [6]; [8] 99%
1.8% (inactive) and 99.2% (active): [4]; at 50.0 µM
7.75% (inactive) and 99.7% (active): [2]; at 50.0 µM
8.35% (inactive) and 99.6% (active): [3]; at 50.0 µM
10.2% (inactive) and 99.4% (active): [6]; at 50.0 µM

C=CCNC(=O)c1ccccc1SC(C)=O
active: [1]; [8] 99% | [1]; at 50.0 µM 88.9% | [2]; [8] 99% | [2]; at 50.0 µM 91.5% | [3]; [8] 99% | [3]; at 50.0 µM 89% | [4]; [8] 96% | [4]; at 50.0 µM 72% | [6]; [8] 99% | [6]; at 50.0 µM 89.3%
inactive: [1]; [7] 14% | [2]; [7] 33% | [3]; [7] 20% | [4]; [7] 23% | [6]; [7] 18%

Nc1ccc(N=Nc2ccccc2)c(N)n1
inactive: [1]; [7] -166% | [1]; [8] -14% | [1]; at 50.0 µM 38.1% and 16.4% | [2]; [7] -54% | [2]; [8] -20% | [2]; at 50.0 µM 30.4% and 10.7% | [3]; [7] -73% | [3]; [8] 4% | [3]; at 50.0 µM 28.6% and 5.05% | [4]; [7] -72% | [4]; [8] 10% | [4]; at 50.0 µM 9.05% and 19.2% | [5]; [7] -71% | [5]; [8] -26% | [5]; at 50.0 µM 27.2% and 3.75% | [6]; [7] -130% | [6]; [8] -25% | [6]; at 50.0 µM 57.1% and 7.85%

CCCCCCCCC(Sc1n[nH]c(=O)[nH]c1=O)C(=O)OCC (stereo not given)
inactive: [1]; [7] 4% | [1]; [8] 35% | [2]; [7] 1% | [3]; [7] 4% | [3]; [8] 29% | [4]; [7] 1% | [5]; [7] -4% | [6]; [7] 3% | [6]; [8] 48%
active: [1]; at 50.0 µM 85.5% | [2]; [8] 70% | [2]; at 50.0 µM 89.7% | [3]; at 50.0 µM 91.6% | [4]; [8] 88% | [4]; at 50.0 µM 84.8% | [5]; [8] 88% | [5]; at 50.0 µM 88.5% | [6]; at 50.0 µM 89.5%

O=NC1C(Cl)C2CC1C1C(Br)C(Br)CC21 (stereo not given)
inactive: [1]; [7] 4% and 3% | [1]; [8] 4% and 46% | [1]; at 50.0 µM 3.2% and 55.5% and 48.2% | [2]; [7] 23% and 4% | [2]; [8] 2% and 22% | [2]; at 50.0 µM 1.4% and 32.1% and 34% | [3]; [7] -3% and -2% | [3]; [8] 2% and 29% | [3]; at 50.0 µM 19.9% and 66.5% and 56.3% | [4]; [7] 1% and 0% | [4]; [8] 1% and 16% | [4]; at 50.0 µM -26.6% and 7.1% and 6.65% | [5]; [7] 4% and 0% | [5]; [8] -7% and 7% | [5]; at 50.0 µM -5.1% and 11.2% and 8.2% | [6]; [7] 6% and 4% | [6]; [8] 31% and 52% | [6]; at 50.0 µM 30.6% and 69.8% and 59.1%

C=C1C(=O)N2c3ccccc3C(C)(C)C2(S)C(=O)N1C (stereo not given)
active: [1]; [8] 87% | [1]; at 50.0 µM 88.8% | [2]; [8] 86% | [2]; at 50.0 µM 95.6% | [3]; at 50.0 µM 96.5% | [5]; [8] 78% | [5]; at 50.0 µM 93.6% | [6]; [8] 83% | [6]; at 50.0 µM 96.7%
inactive: [1]; [7] 9% | [2]; [7] 3% | [3]; [7] 3% | [3]; [8] 67% | [4]; [7] -9% | [4]; [8] 40% | [4]; at 50.0 µM 63.9% | [5]; [7] -5% | [6]; [7] 5%

CCOC(=O)C(Cc1ccccc1[N+](=O)[O-])C(=O)OCC
inactive: [1]; [7] -5% | [1]; [8] -33% | [1]; at 50.0 µM 5.4% | [2]; [7] -27% | [2]; [8] -5% | [2]; at 50.0 µM -3.7% | [3]; [7] -21% | [3]; [8] 3% | [3]; at 50.0 µM 28.6% | [4]; [7] 17% | [4]; [8] 10% | [4]; at 50.0 µM 7.75% | [5]; [7] 30% | [5]; [8] 3% | [5]; at 50.0 µM 44.6% | [6]; [7] 0% | [6]; [8] -22% | [6]; at 50.0 µM 20.5%

OCCNc1nc(NCCO)c2nc(-c3ccccc3)c(-c3ccccc3)nc2n1
88% (active) and 51% (inactive): [3]; [8]
89% (active) and 52% (inactive): [6]; [8]
inactive: [1]; [7] 8% and -2% | [1]; [8] 61% and 43% | [1]; at 50.0 µM -2.2% and 58% | [2]; [7] -3% and 1% | [2]; [8] 45% | [2]; at 50.0 µM -0.45% and 43.8% | [3]; [7] -9% and 0% | [3]; at 50.0 µM 0.6% and 57.6% | [4]; [7] 6% and -2% | [4]; [8] 37% and 32% | [4]; at 50.0 µM -7.45% and 49.8% | [5]; [7] 6% and -1% | [5]; [8] 61% and 43% | [5]; at 50.0 µM -0.8% and 41.7% | [6]; [7] 5% and -1% | [6]; at 50.0 µM 16.5% and 61.2%

Oc1cc2c3c(c1)c1cc4c(cc1c[n+]3CC2)OCO4
74% (active) and 39% (inactive): [4]; [8]
84% (active) and 60% (inactive): [5]; [8]
72% (active) and 56% (inactive): [1]; [8]
inactive: [1]; [7] 42% and 11% | [1]; at 50.0 µM -22.4% and 52% | [2]; [7] 36% and 10% | [2]; [8] 57% and 41% | [2]; at 50.0 µM -44.9% and 33.4% | [3]; [7] 64% and 33% | [3]; at 50.0 µM -5.25% and 50.9% | [4]; [7] 59% and 28% | [4]; at 50.0 µM 0.95% and 43.3% | [5]; [7] 63% and 23% | [5]; at 50.0 µM -36.8% and 31.2% | [6]; [7] 30% and 7% | [6]; [8] 65% and 57% | [6]; at 50.0 µM -30.6% and 53%
85% (active) and 63% (inactive): [3]; [8]

CC(C)CC(Nc1c(O)ccc2ccccc12)C(=O)O (stereo not given)
active: [1]; [8] 98% | [1]; at 50.0 µM 98.8% | [2]; [8] 99% | [2]; at 50.0 µM 99.4% | [3]; [8] 99% | [3]; at 50.0 µM 99.3% | [4]; [8] 99% | [4]; at 50.0 µM 72.7% | [5]; [8] 99% | [5]; at 50.0 µM 95.2% | [6]; [8] 99% | [6]; at 50.0 µM 99.3%
inactive: [1]; [7] 24% | [2]; [7] 0% | [3]; [7] 17% | [4]; [7] 11% | [5]; [7] 15% | [6]; [7] 45%

O=C1NS(=O)(=O)c2ccccc21
inactive: [1]; [7] -9% | [1]; [8] -81% | [1]; at 50.0 µM 23.3% and 33% | [2]; [7] -30% | [2]; [8] -32% | [2]; at 50.0 µM 13.6% and -8.5% | [3]; [7] -11% | [3]; [8] -43% | [3]; at 50.0 µM -12.1% and 24.2% | [4]; [7] -2% | [4]; [8] -17% | [4]; at 50.0 µM 47.5% and 29.4% | [5]; [7] -29% | [5]; [8] -122% | [5]; at 50.0 µM 30.9% and 50.3% | [6]; [7] -6% | [6]; [8] -43% | [6]; at 50.0 µM -19.4% and 20.9%

— PubChem BioAssay (NCI)
